Each structure is given as a SMILES string. Among all 360,000 compounds or so, about 3,600 (1%) were called active. Only a selection was taken, and actives are over-represented in it overall. Unmarked numbers belong to inactive results.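 How the source made its calls: active means compounds whose plate-normalised and pattern-corrected inhibition of the luciferase reporter signal at the single screening dose is 50% or more; inactive means the rest.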

This assay is described as follows: inhibitors of TROY-driven NF-kB signaling, primary screen, Q293 LMP1-TROYcd cells, NF-kB luciferase, uHTS (AID 1347056). The note with it: Q293 LMP1-TROYcd NF-kB luciferase reporter, 4 h; at 10 µM; stronger effect = higher value. On the technique in general: In a reporter assay the amount or activity of a reporter protein is the signal.
The inhibition is the drop in the measured response relative to a control, in per cent. For `COc1ccc(C2/C(=C(/O)c3ccccc3)C(=O)C(=O)N2c2ncccn2)cc1OC` (stereo not drawn), the inhibition is -2.92%.

With `COc1ccc(C(=O)Nc2c(N)nc(SCC(=O)Nc3ccc(C(C)=O)cc3)[nH]c2=O)cc1`, the inhibition is -11%. Consider `C=CCSc1nsc(NC(=O)Nc2cccc(C(C)=O)c2)n1`, for which the inhibition was 55.9% (active). Next, `Cc1cc(Cl)c(S(=O)(=O)NCC2CCCO2)cc1OCC(N)=O` (stereo not drawn): -1.29%; `CCNC(=S)N(CCN(CC)CC)Cc1cc2cc3c(cc2[nH]c1=O)OCO3`: 7.05%. Next, `[O-][n+]1c2c(nn1-c1ccc(Cl)c(Cl)c1)-c1nonc1CC2`: 10.8%. Next, `CC(=O)Nc1ccc(NC(=O)CSC2=NS(=O)(=O)c3ccccc3N2)cc1`: -4.58%; `Cc1cc(Br)cn2c(Cc3ccccc3C(F)(F)F)c(C3CCCCC3)nc12`: 15.5%; `CCOC(=O)c1c(C)[nH]c(C)c1C(=O)CSc1nc(N)cc(N)n1`: 4.52%. On to `Cc1ccc(-c2cc(N)on2)cc1`, for which the inhibition is -41.2%.

Turning to `COC(=O)CCNc1ccc2c(c1)OCCO2`, the inhibition is 78.2% (active). On to `COC(=O)c1cc(=O)n(-c2c(Cl)cc(C(F)(F)F)cc2Cl)[nH]1`, for which the inhibition is 6.27%. Next, `CN(CC(=O)Nc1ccc(Cl)c(C(F)(F)F)c1)C(=O)CCC(=O)c1ccccc1`: 29.4%; `O=C(OCc1ccccc1F)c1ccc2c(c1)OCCO2`: -79.6%; `O=C1c2ccccc2C(Nc2ccc3c(c2)OCCO3)N1Cc1ccco1` (stereo not drawn): 62% (active). With `Cc1cc(C)nc(S/C=C/C(=O)c2ccccc2)n1`, the inhibition was 54% (active). Under `CC(=O)c1c(C)[nH]c(C(=O)COC(=O)CCOc2ccc(C)cc2)c1C` stands 17.8%; under `Cc1cccc(C(=O)OC(C)CN2CCCC2)c1` (stereo not drawn), 17.2%.

As for `CCn1c(CC(=O)Nc2ccccc2C)nnc1SCC(=O)NC1=NCCS1`, the inhibition is 11%. Next, `CCN1C(=O)[C@@H]2[C@@H]3CN(S(=O)(=O)c4ccccc4C)[C@@H](c4ccc(Cl)cc4)[C@@H]3C(=O)C[C@@H]2C1=O`: 14.4%; `Fc1ccccc1-c1cc2cc3c(cc2cn1)OCO3`: -40.9%; `O=C(NC1CC1)c1cccc(Br)c1`: 79.2% (active). Under `CC1CN(C2CCCCC2)c2nc3c(c(=O)n(C)c(=O)n3C)n2C1` (stereo not drawn) stands -2.69%; under `O=C(CSc1nc2[nH]ncc2c(=O)[nH]1)Nc1ccc(F)cc1`, -9.77%. Under `CSc1nc(N(C)NC(=O)c2cccc(C)c2)c2ccccc2n1` stands 25.9%; under `Cc1cccc(CNS(=O)(=O)c2ccc(-c3cnc(C4CC4)o3)cc2)c1`, 15.4%. Consider `Cc1cccc(N2CCN(C(c3ccccc3)c3nnnn3CC3CCCO3)CC2)c1C` (stereo not drawn), for which the inhibition is -7.74%. Under `Cc1ccc2oc(=O)c3cnn(CC(=O)N(Cc4ccco4)C4CCCCC4)c3c2c1` stands 58.7% (active); under `CCN(C(=O)CSc1nnc(-c2ccncc2)o1)c1ccccc1`, 2.98%; under `O=C(O)CC(SCC(=O)Nc1ccc(Br)cc1)C(=O)O` (stereo not drawn), 67.2% (active). Next, `CC(C)c1cc(C(=O)O)on1`: -0.05%. In the case of `O=C(CN1CCOCC1)Nc1ccc(NC(=O)CN2CCOCC2)c(Cl)c1`, the inhibition is -4.68%.

Take `CCOc1ccc(NCCC(=O)c2ccc3c(c2)OCO3)cc1`: the inhibition was 9.47%. Under `Cc1ccc(S(=O)(=O)Oc2ccc(/C=N/NC(=O)c3c(Cl)cnn3C)cc2)cc1` stands -1.06%; under `C[C@H](CO)N1C[C@H](C)[C@H](CN(C)C(=O)Nc2ccc3c(c2)OCO3)Oc2ncc(Br)cc2C1=O`, 6.4%; under `O=C(COC(=O)C1CC2CCCC(C1)C2=O)NC(=O)c1ccccc1` (stereo not drawn), 4.06%. As for `Cc1ccc(-n2c(SCC(=O)N3CCC(C(=O)O)CC3)nc3ccccc3c2=O)cc1C`, the inhibition is 28.8%. Turning to `O=C(Cc1ccccc1)N1CCN(S(=O)(=O)c2ccc([N+](=O)[O-])cc2)CC1`, the inhibition is -0.47%. For the molecule `CCOc1ccc(-c2cc(C(=O)N/N=C/c3ccc(O)cc3)c3ccccc3n2)cc1`, the inhibition is 42.4%. For `COc1ccc(N2CCN(CCCNC(=O)C3CCN(S(=O)(=O)N4CCOCC4)CC3)CC2)cc1`, the inhibition was 91.5% (active). In the case of `COc1ccc(/C(N)=N/OC(=O)Cc2ccccc2)cc1`, the inhibition is -56.1%. Next, `COc1cccc2cc(C(=O)N(C)C)c(=O)oc12`: 11%; `Cc1ccc(C(=O)Nc2ccc3c(c2)OCCO3)cc1S(=O)(=O)N1CCOCC1`: -52%; `COc1cccc(CNc2nc(NCc3ccccc3OC)nc3ccsc23)c1`: 53.4% (active).

`Cc1cc(C)c(NC(=O)CN2CCOCCOCCOCCOCC2)c(C)c1`: the inhibition is 3.84%. Next, `COc1ccc(C(=NN)c2ccc(OC)cc2)cc1`: -42.8%; `O=C(Cc1ccccc1)Nc1ccc(NC(=O)c2cccnc2)cc1`: 17.2%; `O=C(COC(=O)c1ccccc1)c1ccc2c(c1)OCCO2`: 80.8% (active). In the case of `CCOC(=O)c1ccc(NC(=S)N2CCN(c3ccccn3)CC2)cc1`, the inhibition is -15.3%.

As for `Cc1ccc(CSc2nc3[nH]ncc3c(=O)[nH]2)cc1`, the inhibition was -16.1%.

In the case of `Cc1ccc(SCC(=O)c2cc(C)c(OC(=S)N(C)C)c(C)c2)cc1`, the inhibition is 63.3% (active).

`COCCn1c(C)cc(C(=O)COC(=O)CNC(=O)c2ccco2)c1C`: the inhibition was -1.63%.

As to `O=C(CN1CCOCC1)Nc1c(Cl)cc(Cl)cc1Cl`, the inhibition was -5.43%. `O=C(/C=C/c1cnc2ccccc2n1)NC1CCCCCC1`: the inhibition was -49.1%. Under `COc1ccc(N(CC(=O)NCc2ccc(F)cc2)C(=O)CCC(=O)Nc2nccs2)cc1` stands -6.88%; under `N/C(=N\OC(=O)Cc1ccc([N+](=O)[O-])cc1)c1ccccn1`, 71.7% (active); under `COc1ccc(NC(=O)CCCN2C(=O)C(c3ccccc3)Oc3cccnc32)cc1` (stereo not drawn), -2.33%. Next, `S=C(NCc1ccco1)Nc1ccc2c(c1)OCCO2`: 8.28%.

Values taken from PubChem BioAssay AID1347056 (Sanford-Burnham Center for Chemical Genomics, 2019).
